{"source": "PubChem BioAssay (EPA / NIEHS)", "note": "Records with an inconclusive call do not appear. Calls of active or inactive are those of the source. Rule for the calls: active = hit-call score of the fitted dose curve at least 0.9, where 1 is the maximum; inconclusive = response in the unintended direction; inactive = score below 0.9."}
{"tested_on": "guinea pig Atrionatriuretic Peptide Receptor A (ANPA), gene 100135578", "test": "NVS_GPCR_gANPA: NovaScreen (NVS) G Protein-Coupled Receptor Assay for guinea pig Atrionatriuretic Peptide Receptor A (ANPA) (AID 2283291)", "outline": "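Displacement of specific radioligand from guinea pig cerebellum membranes was read by scintillation after 1 h. A duplicate single-point screen at 25 uM was followed by a concentration series up to 50 uM, analysed relative to DMSO.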"}
{"molecule": "CCc1cccc(CC)c1N(COC)C(=O)CCl", "outcome": "inactive"}
{"molecule": "CCOP(=S)(OCC)Oc1ccc2c(C)c(Cl)c(=O)oc2c1", "outcome": "inactive"}
{"molecule": "C#CCC1=C(C)C(OC(=O)C2C(C=C(C)C)C2(C)C)CC1=O", "note": "(configuration not stated)", "outcome": "inactive"}
{"molecular_target": "mouse Cholecystokinin, CCK2 Receptor (CCKB), Cckbr (gene 12426) (UniProt P56481)", "sequence (P56481 whole entry, looked up)": "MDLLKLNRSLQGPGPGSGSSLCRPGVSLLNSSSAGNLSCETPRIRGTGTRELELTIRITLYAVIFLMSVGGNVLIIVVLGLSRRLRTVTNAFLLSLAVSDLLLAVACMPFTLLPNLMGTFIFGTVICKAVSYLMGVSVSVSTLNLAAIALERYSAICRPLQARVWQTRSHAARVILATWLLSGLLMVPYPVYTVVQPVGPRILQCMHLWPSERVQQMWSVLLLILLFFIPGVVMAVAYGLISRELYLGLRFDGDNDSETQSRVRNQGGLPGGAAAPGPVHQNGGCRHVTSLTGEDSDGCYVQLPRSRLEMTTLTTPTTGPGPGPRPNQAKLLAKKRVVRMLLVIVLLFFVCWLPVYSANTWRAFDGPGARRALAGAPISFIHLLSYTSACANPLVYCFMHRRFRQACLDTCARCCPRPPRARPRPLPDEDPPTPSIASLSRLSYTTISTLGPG", "test": "NVS_GPCR_mCKKBCentral: NovaScreen (NVS) G Protein-Coupled Receptor Assay for mouse Cholecystokinin, CCK2 Receptor (CCKB) (AID 2283293)", "outline": "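Mouse forebrain membrane preparation incubated 2 h with chemical and radioligand; bound radioactivity counted after filtration. Single-concentration duplicate screen at 25 uM, then concentration series to 50 uM max for hits, DMSO as baseline.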"}
{"molecule": "FC(F)C(F)(F)OCC(Cn1cncn1)c1ccc(Cl)cc1Cl", "note": "(configuration not stated)", "AC50": "10.3 µM (active)"}
{"molecule": "CCCCSP(=O)(SCCCC)SCCCC", "outcome": "inactive"}
{"molecule": "CC[C@H](C)[C@H]1O[C@]2(C=C[C@@H]1C)C[C@@H]1C[C@@H](C/C=C(\\C)[C@@H](O[C@H]3C[C@H](OC)[C@@H](O[C@H]4C[C@H](OC)[C@@H](NC)[C@H](C)O4)[C@H](C)O3)[C@@H](C)/C=C/C=C3\\CO[C@@H]4[C@H](O)C(C)=C[C@@H](C(=O)O1)[C@]34O)O2", "AC50": "15.4 µM (active)"}
{"molecular_target": "guinea pig Serotonin, 5-Hydroxytryptamine Receptor 4 (5HT4), HTR4 (gene 100135548) (UniProt O70528)", "sequence (O70528 whole entry, looked up)": "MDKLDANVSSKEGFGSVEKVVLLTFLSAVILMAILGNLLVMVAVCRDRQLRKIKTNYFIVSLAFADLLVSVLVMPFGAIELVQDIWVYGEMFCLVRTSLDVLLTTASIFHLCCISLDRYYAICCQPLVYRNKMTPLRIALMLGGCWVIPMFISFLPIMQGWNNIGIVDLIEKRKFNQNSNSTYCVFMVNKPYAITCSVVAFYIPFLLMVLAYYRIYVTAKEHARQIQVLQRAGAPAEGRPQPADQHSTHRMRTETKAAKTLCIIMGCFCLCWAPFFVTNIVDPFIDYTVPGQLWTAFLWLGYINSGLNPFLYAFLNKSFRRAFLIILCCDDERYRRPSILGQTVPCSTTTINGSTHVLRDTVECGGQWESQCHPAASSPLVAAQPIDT", "test": "NVS_GPCR_g5HT4: NovaScreen (NVS) G Protein-Coupled Receptor Assay for guinea pig Serotonin, 5-Hydroxytryptamine Receptor 4 (5HT4) (AID 2283294)", "outline": "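Compounds first screened in duplicate at 25 uM, actives followed up in concentration series. Binding measured as displacement of specific radioligand from guinea pig striatal membranes, 1 h, filter-based scintillation read-out versus DMSO baseline.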"}
{"molecule": "CCCOCC(=Nc1ccc(Cl)cc1C(F)(F)F)n1ccnc1", "outcome": "inactive"}
{"molecule": "CSc1nc(NC(C)C)nc(NC(C)C)n1", "outcome": "inactive"}
{"molecule": "CC(C)[C@H](C(=O)O[C@H](C#N)c1cccc(Oc2ccccc2)c1)c1ccc(Cl)cc1", "outcome": "inactive"}
{"molecule": "CCC(=O)Nc1ccc(Cl)c(Cl)c1", "AC50": "9.91 µM (active)"}
{"molecule": "CC[C@H](C)[C@H]1O[C@]2(C=C[C@@H]1C)C[C@@H]1C[C@@H](C/C=C(\\C)[C@@H](O[C@H]3C[C@H](OC)[C@@H](O[C@H]4C[C@H](OC)[C@@H](NC)[C@H](C)O4)[C@H](C)O3)[C@@H](C)/C=C/C=C3\\CO[C@@H]4[C@H](O)C(C)=C[C@@H](C(=O)O1)[C@]34O)O2", "AC50": "21.4 µM (active)"}
{"molecular_target": "rat Serotonin, 5-Hydroxytryptamine Receptor (5HT), Non-Selective Binding, Htr1a (gene 24473) (UniProt P19327)", "sequence (P19327 whole entry, looked up)": "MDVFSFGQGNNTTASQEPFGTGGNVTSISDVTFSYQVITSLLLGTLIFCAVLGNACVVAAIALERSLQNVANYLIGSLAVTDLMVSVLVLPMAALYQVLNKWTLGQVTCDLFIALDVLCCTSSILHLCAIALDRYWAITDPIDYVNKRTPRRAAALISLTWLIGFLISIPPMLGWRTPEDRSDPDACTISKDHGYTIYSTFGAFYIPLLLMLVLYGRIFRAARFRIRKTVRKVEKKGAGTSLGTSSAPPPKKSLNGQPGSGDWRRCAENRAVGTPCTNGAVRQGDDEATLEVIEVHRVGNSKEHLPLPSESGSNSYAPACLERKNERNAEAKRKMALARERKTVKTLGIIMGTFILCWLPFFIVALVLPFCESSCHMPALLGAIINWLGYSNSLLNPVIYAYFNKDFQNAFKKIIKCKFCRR", "test": "NVS_GPCR_r5HT_NonSelective: NovaScreen (NVS) G Protein-Coupled Receptor Assay for rat Serotonin, 5-Hydroxytryptamine Receptor (5HT), Non-Selective Binding (AID 2283295)", "outline": "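Rat cortex membrane preparation incubated 1 h with radioligand and test chemical; bound radioactivity counted after filtration. Screening began in duplicate at 25 uM with concentration-series follow-up; fitting relative to DMSO.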"}
{"molecule": "COc1cc(OC)nc(Sc2cccc(Cl)c2C(=O)O)n1", "outcome": "inactive"}
{"molecule": "CCOC(=O)COc1cc(-c2nn(C)c(OC(F)F)c2Cl)c(F)cc1Cl", "outcome": "inactive"}
{"molecule": "CCC(=O)Nc1ccc(Cl)c(Cl)c1", "AC50": "34.6 µM (active)"}
{"molecular_target": "rat Adrenergic Receptor, Alpha 2 (Adra2), Non-selective Binding, Adra2a (gene 25083) (UniProt P22909)", "sequence (P22909 whole entry, looked up)": "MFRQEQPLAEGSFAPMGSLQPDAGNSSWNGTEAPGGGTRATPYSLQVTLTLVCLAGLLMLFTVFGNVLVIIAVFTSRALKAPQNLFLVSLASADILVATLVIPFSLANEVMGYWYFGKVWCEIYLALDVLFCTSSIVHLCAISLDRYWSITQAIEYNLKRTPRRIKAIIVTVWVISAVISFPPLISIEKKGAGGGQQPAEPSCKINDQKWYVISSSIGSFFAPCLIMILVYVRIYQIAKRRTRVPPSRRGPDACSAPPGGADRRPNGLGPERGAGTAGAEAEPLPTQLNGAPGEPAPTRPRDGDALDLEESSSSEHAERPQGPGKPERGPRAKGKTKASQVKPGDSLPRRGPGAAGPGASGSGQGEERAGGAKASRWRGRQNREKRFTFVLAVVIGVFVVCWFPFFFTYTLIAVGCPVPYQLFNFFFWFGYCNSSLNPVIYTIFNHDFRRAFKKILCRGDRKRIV", "test": "NVS_GPCR_rAdra2_NonSelective: NovaScreen (NVS) G Protein-Coupled Receptor Assay for rat Adrenergic Receptor, Alpha 2 (Adra2), Non-selective Binding (AID 2283299)", "outline": "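Filter-based scintillation counting of radioligand binding to rat cortical membrane receptors, measured 1.25 hours post-dosing; loss of signal versus DMSO indicates displacement. Initial single-concentration duplicate at 25 uM, then concentration series.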"}
{"molecule": "CCOP(=S)(Oc1cnc(C(C)(C)C)nc1)OC(C)C", "note": "(configuration not stated)", "outcome": "inactive"}
{"molecule": "CC(C)[C@H](C(=O)O[C@H](C#N)c1cccc(Oc2ccccc2)c1)c1ccc(Cl)cc1", "outcome": "inactive"}
{"molecule": "S=C1NCCN1", "outcome": "inactive"}
{"molecule": "CC[C@H](C)[C@H]1O[C@]2(C=C[C@@H]1C)C[C@@H]1C[C@@H](C/C=C(\\C)[C@@H](O[C@H]3C[C@H](OC)[C@@H](O[C@H]4C[C@H](OC)[C@@H](NC)[C@H](C)O4)[C@H](C)O3)[C@@H](C)/C=C/C=C3\\CO[C@@H]4[C@H](O)C(C)=C[C@@H](C(=O)O1)[C@]34O)O2", "AC50": "11.5 µM (active)"}
{"molecular_target": "rat Corticotropin Releasing Factor Receptor (CRF), Crhr1 (gene 58959) (UniProt P35353)", "sequence (P35353 whole entry, looked up)": "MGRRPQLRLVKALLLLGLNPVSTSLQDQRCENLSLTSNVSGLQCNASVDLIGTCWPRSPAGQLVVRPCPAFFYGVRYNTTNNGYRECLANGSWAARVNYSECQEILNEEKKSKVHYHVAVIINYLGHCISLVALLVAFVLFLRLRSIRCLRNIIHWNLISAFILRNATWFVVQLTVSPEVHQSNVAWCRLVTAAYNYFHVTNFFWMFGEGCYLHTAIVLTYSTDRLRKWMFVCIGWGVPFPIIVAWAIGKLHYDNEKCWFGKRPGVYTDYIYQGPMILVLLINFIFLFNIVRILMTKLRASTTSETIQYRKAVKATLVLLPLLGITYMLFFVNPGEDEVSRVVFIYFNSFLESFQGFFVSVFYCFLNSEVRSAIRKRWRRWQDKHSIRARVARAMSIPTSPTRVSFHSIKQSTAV", "test": "NVS_GPCR_rCRF: NovaScreen (NVS) G Protein-Coupled Receptor Assay for rat Corticotropin Releasing Factor Receptor (CRF) (AID 2283300)", "outline": "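Single-concentration (25 uM, duplicate) radioligand binding on rat cortical membrane preparations, counted by scintillation after 2 h. Activity scored as signal loss relative to DMSO negative control.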"}
{"molecule": "Cc1cc(C2CC2)nc(Nc2ccccc2)n1", "outcome": "inactive"}
{"molecule": "Nc1c(Cl)cc([N+](=O)[O-])cc1Cl", "outcome": "inactive"}
{"molecule": "C#CC(C)(C)NC(=O)c1cc(Cl)cc(Cl)c1", "outcome": "inactive"}
{"molecule": "CC(C)=CC1C(C(=O)OCN2C(=O)C3=C(CCCC3)C2=O)C1(C)C", "note": "(configuration not stated)", "outcome": "inactive"}
